Experiment [1] can be described thus: AP1 Signaling Pathway (AID 357; active = well fitted curve in either direction with a large enough effect, not every such curve was filed as active;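 also: ME-180 reporter cells stimulated with EGF at its EC50 level; % is scaled to controls: 0 for no effect and ±100 for the full control effect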). The note with it: ME-180 (cervical carcinoma) AP-1-bla reporter, EGF-induced, beta-lactamase ratio, 5 h; at 38 µM (top of the series). In short, it runs like this:
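Cells are seeded overnight, exposed to compound titrations and an EC50 level of EGF for 5 hours at 37 °C, then loaded with CCF4 dye for 2.5 hours. Beta-lactamase activity under the AP-1 element is read as a blue/green ratio.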

Experiment [2] addresses Cytochrome P450 1A2 (Homo sapiens) (UniProt P05177). Description: p450-cyp1a2 (AID 410; calls by dose curve; also: potency is read from the fitted curve at half-maximal effect;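 as to activity change, negative = inhibition: -100% = full effect of reference inhibitor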). In short, it runs like this:
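Luminescent demethylation readout: Luciferin-ME (100uM, equal to Km) turned over by 20nM CYP1A2 for 60 min at room temperature after NADPH regeneration addition, following 10 min compound preincubation. Normalization used 57 uM furafylline as full inhibition.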

Experiment [3] in a line: NFAT Signaling Pathway (AID 444; active = well fitted curve in either direction with a large enough effect, not every such curve was filed as active;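 also: carbachol stimulus at about its EC50 of 1 µM final; % is scaled to controls: 0 for no effect and ±100 for the full control effect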). The note with it: Jurkat NFAT-bla M1, carbachol, beta-lactamase ratio, 5 h; at 38 µM (top of the series). In short, it runs like this:
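Jurkat cells with NFAT-driven β-lactamase reporter and co-expressed M1 receptor, stimulated with carbachol (final 1 uM, ~EC50), compound titration, 5 h at 37 °C. CCF4 loaded 1 h at RT; 460/530 nm ratio gave %activity and AC50.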

The target in experiment [4] is Glucocorticoid receptor (Homo sapiens) (UniProt P04150). Description: GR-GFP Redistribution (AID 450;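 active = compounds whose dose series gives a full or clear partial fitted curve of increased nuclear translocation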; also: potency is read from the fitted curve at half-maximal effect). The note with it: U2OS GR-GFP nuclear translocation, laser cytometry, 2 h.
Sequence of Glucocorticoid receptor (Homo sapiens) (P04150 whole entry, looked up): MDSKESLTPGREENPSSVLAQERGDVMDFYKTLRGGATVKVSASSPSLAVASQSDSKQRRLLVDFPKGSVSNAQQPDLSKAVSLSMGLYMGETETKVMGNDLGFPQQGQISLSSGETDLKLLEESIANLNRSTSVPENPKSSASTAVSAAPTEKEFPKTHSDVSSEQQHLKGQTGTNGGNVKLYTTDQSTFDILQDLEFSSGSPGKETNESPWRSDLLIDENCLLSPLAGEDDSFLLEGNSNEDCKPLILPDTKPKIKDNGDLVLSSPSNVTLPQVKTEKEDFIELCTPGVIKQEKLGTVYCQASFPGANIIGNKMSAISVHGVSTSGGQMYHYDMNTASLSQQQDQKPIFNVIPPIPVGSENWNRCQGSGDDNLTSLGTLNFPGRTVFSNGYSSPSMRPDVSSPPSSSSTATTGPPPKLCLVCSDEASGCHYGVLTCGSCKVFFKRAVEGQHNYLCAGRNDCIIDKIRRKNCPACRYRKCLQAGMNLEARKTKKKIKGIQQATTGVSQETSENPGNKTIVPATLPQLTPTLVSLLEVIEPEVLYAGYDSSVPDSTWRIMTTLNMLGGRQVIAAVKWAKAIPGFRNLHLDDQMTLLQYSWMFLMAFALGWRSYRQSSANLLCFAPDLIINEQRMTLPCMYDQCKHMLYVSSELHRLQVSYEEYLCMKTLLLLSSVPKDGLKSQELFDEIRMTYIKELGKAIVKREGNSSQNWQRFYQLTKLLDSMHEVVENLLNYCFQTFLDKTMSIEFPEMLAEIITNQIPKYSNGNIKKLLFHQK
The target is the same in experiment [5]. Description: GR-EFC Redistribution (AID 451; calls by dose curve; also: potency is read from the fitted curve at half-maximal effect). The note with it: CHO-K1 GR-EFC translocation, beta-gal luminescence, 2 h. In short, it runs like this:
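CHO-K1 cells expressing nuclear EA and GR-ED fragments of b-gal; compounds titrated up to 46 uM final, 2 h at 37 C. GR nuclear translocation read as complemented b-gal luminescence after 1 h RT detection.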

The target in experiment [6] is 3',5'-cyclic-AMP phosphodiesterase 4B (Homo sapiens) (UniProt Q07343). Description: qHTS Assay for Inhibitors of PDE-IV (AID 607; active = well fitted activation curve with a large enough effect in the main read-out, with a control signal flat, not every such curve was filed as active; also: % of control where 0% means no effect). The method, boiled down: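 ACTOne HEK293 cells carry a modified cAMP-gated CNG channel and express endogenous PDE4; plated 1000 cells/well, compounds up to 22.9 uM final. Membrane-potential dye fluorescence (ex 535/em 590) was read; parental cells received 10 uM forskolin + 100 uM RO 20-1724.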
Sequence of 3',5'-cyclic-AMP phosphodiesterase 4B (Homo sapiens) (Q07343 whole entry, looked up): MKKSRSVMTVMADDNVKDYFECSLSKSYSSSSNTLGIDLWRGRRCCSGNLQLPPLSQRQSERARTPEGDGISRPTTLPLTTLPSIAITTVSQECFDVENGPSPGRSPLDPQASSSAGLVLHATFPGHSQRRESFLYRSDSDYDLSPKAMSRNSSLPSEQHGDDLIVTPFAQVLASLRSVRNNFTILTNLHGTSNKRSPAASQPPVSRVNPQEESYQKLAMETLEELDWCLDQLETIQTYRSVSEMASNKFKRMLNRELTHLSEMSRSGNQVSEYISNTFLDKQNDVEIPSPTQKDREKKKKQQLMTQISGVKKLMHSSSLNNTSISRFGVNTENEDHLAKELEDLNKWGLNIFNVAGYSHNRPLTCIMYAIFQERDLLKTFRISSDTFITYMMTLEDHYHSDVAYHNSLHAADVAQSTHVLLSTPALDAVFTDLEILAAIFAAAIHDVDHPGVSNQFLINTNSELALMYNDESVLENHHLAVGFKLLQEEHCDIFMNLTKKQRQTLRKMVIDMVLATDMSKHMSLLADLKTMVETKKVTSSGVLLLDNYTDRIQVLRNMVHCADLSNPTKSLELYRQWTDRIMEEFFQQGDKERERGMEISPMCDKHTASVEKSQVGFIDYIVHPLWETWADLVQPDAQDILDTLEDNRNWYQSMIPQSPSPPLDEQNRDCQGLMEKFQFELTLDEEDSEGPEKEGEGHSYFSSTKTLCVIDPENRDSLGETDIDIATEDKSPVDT

Experiment [7] deals with Guanine nucleotide-binding protein G(i) subunit alpha-1 (Homo sapiens) (UniProt P63096). Briefly: qHTS Assay for Inhibitors of RGS12 GoLoco Motif Activity (Green Fluorophore) (AID 879).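 Also: 0% = labeled peptide with Gαi1 and full inhibition = labeled peptide alone without protein; negative values mean loss of peptide binding seen as reduced polarization.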 The method, boiled down: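 A drop in FITC polarization marked displacement of the FITC-tagged RGS12 GoLoco peptide (10 nM) from Gαi1 (50 nM). Compounds were incubated 10 min at room temperature in Tris pH 7.5 buffer containing 150 mM NaCl, 0.1 mM GDP and 0.05% NP40; unlabeled peptide titration served as control.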
Sequence of Guanine nucleotide-binding protein G(i) subunit alpha-1 (Homo sapiens) (P63096 whole entry, looked up): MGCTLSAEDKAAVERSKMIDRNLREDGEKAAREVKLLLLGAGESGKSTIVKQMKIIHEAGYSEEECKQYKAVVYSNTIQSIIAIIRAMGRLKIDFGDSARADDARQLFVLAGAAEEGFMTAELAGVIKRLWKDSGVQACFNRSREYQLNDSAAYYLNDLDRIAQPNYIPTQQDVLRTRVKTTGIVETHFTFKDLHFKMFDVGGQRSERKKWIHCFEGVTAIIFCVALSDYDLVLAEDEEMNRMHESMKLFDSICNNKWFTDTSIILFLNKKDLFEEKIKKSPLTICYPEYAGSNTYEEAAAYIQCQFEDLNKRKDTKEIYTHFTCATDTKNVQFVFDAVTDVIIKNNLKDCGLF
(In general: qHTS replaces the single test concentration by a dilution series.)

Experiment [8] concerns the target Cytochrome P450 3A4 (Homo sapiens) (UniProt P08684). Briefly: qHTS Assay for Activators of Cytochrome P450 3A4 (AID 885). Also: nearly all actives have a fitted effect of over 65% in size. In short, it runs like this:
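CYP3A4 activity: Luciferin-PPXE O-dealkylation, 25uM substrate, 200mM KPO4, RT throughout. Read-out is luciferase luminescence; higher values reflect activation.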

For experiment [9], the target named is Cytochrome P450 2C19 (Homo sapiens) (UniProt P33261). Description: qHTS Assay for Inhibitors and Substrates of Cytochrome P450 2C19 (AID 899). Also: nearly all actives have a fitted effect of over 60% in size. Also: potency is read from the fitted curve at half-maximal effect. The method, boiled down:
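5 nM human CYP2C19 with 10uM Luciferin-H EGE (at KM) in 50mM KPO4, compound preincubated 10 min at 37C, then NADPH regeneration for 60 min at 37C. Luciferin read by luminescence after detection reagent; normalized to 57uM ketoconazole as full inhibition.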

A short description of experiment [10]: qHTS Assay for Identification of Small Molecule Agonists for Thrombopoietin (TPO) Signaling Pathway (AID 917). Also: % is scaled to controls: 0 for no effect and ±100 for the full control effect. In short, it runs like this:
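Stimulation at the TPO EC50 (26 pM final) was used to detect activators. Ba/F3 mouse cells bearing human TPO receptor and a luciferase reporter under the Glycoprotein IIb promoter were exposed to compounds for 24 hrs at 37 C.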

Experiment [11] concerns the target Pyruvate kinase (Leishmania mexicana) (UniProt Q27686). Description: qHTS Validation Assay for Inhibitors of Leishmania Mexicana Pyruvate Kinase (AID 945).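 Also: 0% = DMSO only neutral control wells.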 The method, boiled down:
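Eight-point qHTS titrations in triplicate, data normalized to DMSO neutral control. Reaction: 0.2 nM LmPYK E451W mutant, 0.5 mM PEP, 0.1 mM ADP, 7 mM MgCl2, pH 7.2, one hour at room temperature; luminescent ATP detection.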

The target in experiment [12] is Alpha-galactosidase A (Homo sapiens) (UniProt P06280). Briefly: Counterscreen for Glucocerebrosidase Inhibitors: qHTS Assay for Human alpha-Galactosidase at pH 4.5 (AID 992). Also: 0% is about no effect. The method, boiled down:
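Citrate buffer pH 4.5, Tween-20 0.005%. Enzyme 2 nM, substrate 80 uM, 20 min RT. Stop pH 10. Fluorescence Ex 365/Em 440. AC50 by Hill fit.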
(The purpose of a counterscreen is to sort out artefacts and off-target activity.)

The target in experiment [13] is alpha-glucosidase (Oryza sativa, rice) (UniProt Q653V4). Briefly: Counterscreen for Glucocerebrosidase Inhibitors: qHTS Assay for Rice alpha-Glucosidase at pH 5.0 (AID 997).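 Also: 0% = full activity with enzyme and -100% = basal without enzyme.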 In short, it runs like this:
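Endpoint fluorogenic assay at pH 5.0: compounds (0.7 nM to 77 uM) titrated against 4 nM rice enzyme and 400 uM 4-MU-alpha-glucoside for 20 min at room temperature; NaOH/glycine stop, read ex 365/em 440 nm, Hill-fitted AC50.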

Experiment [14] can be described thus: qHTS Assay for Lipid Storage Modulators (AID 1519; calls by dose curve). The note with it: Drosophila S3 cells, BODIPY lipid droplet/cell ratio, laser cytometry, cells loaded with oleic acid; for activity change, negative = inhibition: at 57.5 µM (top of the series). The method, boiled down: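 Cells seeded at 5,000 per well were treated with compounds over a concentration series and loaded with oleic acid (400 uM, as added). Lipid droplet fluorescence (488 nm excitation, 500-530 nm channel) was read by laser-scanning cytometry and normalized to 20 uM Triacsin C.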

For experiment [15], the target named is DNA dC->dU-editing enzyme APOBEC-3G (Homo sapiens) (UniProt Q9HC16). Description: qHTS for inhibitors of Vif-A3G interactions: Validation (AID 588379). Also: 0% is about no effect. The method, boiled down:
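Yellow fluorescence (Ex 488, Em 500-530) of Vif-coexpressing HeLa A3G-eYFP cells, scanned by Acumen cytometer, reports blocked A3G degradation. Cells plated at 700/well overnight at 37 deg C before compound addition, then a further overnight compound incubation at 37 deg C.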

Experiment [16] relates to Zika virus NS2B-NS3 protease. Description: Primary screen GU AMC qHTS for Zika virus inhibitors (AID 1347154).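 Also: 0% = no-inhibitor control and -100% = no-enzyme control; nearly all actives have a fitted effect of over 70% in size.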 The method, boiled down: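 Unlinked Zika NS2B hydrophilic domain–NS3 protease complex at 25 nM in 10 mM Tris-HCl pH 8.0, 0.01% Tween 20, with an AMC peptide substrate. Fluorescence change (340/450 nm) over 15 min at room temperature, normalized to controls, fitted to 4-parameter Hill.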

The nature of experiment [17]: Primary qHTS for small molecule stabilizers of the endoplasmic reticulum resident proteome: Secreted ER Calcium Modulated Protein (SERCaMP) assay (AID 1508630). Also: % is scaled to controls: 0 for no effect and ±100 for the full control effect. In short, it runs like this: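 The SH-SY5Y reporter protocol was run at 3 concentrations up to 38.3 uM (primary) or 11 concentrations (follow-up): 16 h compound, 100 nM thapsigargin for 4 h, then extracellular luciferase luminescence.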

Experiment [18] has as its target Mitogen-activated protein kinase 10 (Mus musculus) (UniProt Q61831). Description: JNK3 AlphaScreen Assay (AID 530; active = well fitted curve in either direction with a large enough effect, not every such curve was filed as active). In short, it runs like this:
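Activity was read by AlphaScreen after JNK3-containing HepG2 lysate (cytokine pre-activated) phosphorylated biotinylated GST-cJun with 10 uM ATP at room temperature. Phospho-Ser73 cJun antibody with Protein-A acceptor beads provided detection.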

Experiment [19] concerns the target Ubiquitin carboxyl-terminal hydrolase 1 (Homo sapiens) (UniProt O94782). Description: Inhibitors of USP1/UAF1: Pilot qHTS (AID 504865).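 Also: rhodamine fluorescence freed from ubiquitin-rhodamine substrate followed over time; top concentration of the series differs between compounds; % is scaled to controls: 0 for no effect and ±100 for the full control effect; nearly all actives have a fitted effect of over 35% in size.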 The method, boiled down:
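USP1/UAF1 complex at 1 nM preincubated 15 min at room temperature with compound, then Ub-Rho substrate added at 150 nM final. Fluorescence (480/540 nm) read kinetically in 50 mM HEPES pH 7.8, 0.5 mM EDTA, 1 mM TCEP, 0.1 mg/ml BSA, 0.01% Tween-20.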

Where [20] appears, read: measured here: cell count channel max response.
Where [21] appears, read: measured here: lipid channel max response.

This is an account of results in PubChem BioAssay (NCATS).

“And” between values parts separate entries of the source, which are not always exact repeats. Equal values may be shown once. Records with an inconclusive call do not appear. A structure can be active in one record and inactive in another. The source made the active and inactive calls. Unless noted, calls follow the shape of the dose curve; as a rule, active = well fitted curve in the direction sought with a large enough effect; inconclusive = small, poorly fitted or top-dose-only effect, or another doubt; inactive = no such curve, though single readings can be large; an effect the other way counts as inactive or inconclusive.

Sequence of Cytochrome P450 1A2 (Homo sapiens) (P05177 whole entry, looked up): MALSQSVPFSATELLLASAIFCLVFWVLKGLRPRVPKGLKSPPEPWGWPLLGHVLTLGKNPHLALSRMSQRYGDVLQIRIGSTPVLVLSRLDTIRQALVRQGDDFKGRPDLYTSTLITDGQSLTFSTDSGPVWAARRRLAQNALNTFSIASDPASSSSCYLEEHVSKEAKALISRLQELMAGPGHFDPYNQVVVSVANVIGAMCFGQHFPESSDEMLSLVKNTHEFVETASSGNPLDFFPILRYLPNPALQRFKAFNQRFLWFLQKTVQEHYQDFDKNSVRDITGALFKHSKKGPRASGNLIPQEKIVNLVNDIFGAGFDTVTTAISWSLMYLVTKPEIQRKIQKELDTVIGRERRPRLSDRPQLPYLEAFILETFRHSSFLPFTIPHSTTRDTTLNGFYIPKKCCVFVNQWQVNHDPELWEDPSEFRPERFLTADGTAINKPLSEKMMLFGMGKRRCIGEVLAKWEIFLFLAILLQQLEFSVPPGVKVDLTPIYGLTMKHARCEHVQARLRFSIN
Sequence of DNA dC->dU-editing enzyme APOBEC-3G (Homo sapiens) (Q9HC16 whole entry, looked up): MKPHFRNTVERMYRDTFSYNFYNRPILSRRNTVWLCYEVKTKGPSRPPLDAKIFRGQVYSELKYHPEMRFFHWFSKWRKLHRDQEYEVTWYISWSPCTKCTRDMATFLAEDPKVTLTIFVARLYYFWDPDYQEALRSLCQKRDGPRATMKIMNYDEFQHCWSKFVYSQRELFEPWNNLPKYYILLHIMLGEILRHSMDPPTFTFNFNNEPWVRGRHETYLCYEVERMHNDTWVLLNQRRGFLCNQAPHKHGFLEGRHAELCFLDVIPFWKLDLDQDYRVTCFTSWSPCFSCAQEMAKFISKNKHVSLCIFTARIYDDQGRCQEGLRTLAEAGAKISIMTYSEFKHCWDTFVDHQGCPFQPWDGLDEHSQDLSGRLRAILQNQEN
Sequence of Pyruvate kinase (Leishmania mexicana) (Q27686 2-499 E452W): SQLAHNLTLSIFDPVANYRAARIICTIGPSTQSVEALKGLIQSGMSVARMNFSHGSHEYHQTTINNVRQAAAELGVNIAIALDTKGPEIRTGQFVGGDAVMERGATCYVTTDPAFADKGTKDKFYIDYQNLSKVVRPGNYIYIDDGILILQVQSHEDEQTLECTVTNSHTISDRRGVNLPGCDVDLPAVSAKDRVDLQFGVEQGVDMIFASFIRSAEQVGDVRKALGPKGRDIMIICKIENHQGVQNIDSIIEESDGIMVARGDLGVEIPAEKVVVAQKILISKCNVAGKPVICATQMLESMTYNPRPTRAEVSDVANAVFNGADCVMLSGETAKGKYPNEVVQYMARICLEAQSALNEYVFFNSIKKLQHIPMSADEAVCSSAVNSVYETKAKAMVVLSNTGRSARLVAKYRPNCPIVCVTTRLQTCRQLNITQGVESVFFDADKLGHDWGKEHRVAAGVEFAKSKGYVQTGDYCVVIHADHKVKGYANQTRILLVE
Sequence of Cytochrome P450 2C19 (Homo sapiens) (P33261 whole entry, looked up): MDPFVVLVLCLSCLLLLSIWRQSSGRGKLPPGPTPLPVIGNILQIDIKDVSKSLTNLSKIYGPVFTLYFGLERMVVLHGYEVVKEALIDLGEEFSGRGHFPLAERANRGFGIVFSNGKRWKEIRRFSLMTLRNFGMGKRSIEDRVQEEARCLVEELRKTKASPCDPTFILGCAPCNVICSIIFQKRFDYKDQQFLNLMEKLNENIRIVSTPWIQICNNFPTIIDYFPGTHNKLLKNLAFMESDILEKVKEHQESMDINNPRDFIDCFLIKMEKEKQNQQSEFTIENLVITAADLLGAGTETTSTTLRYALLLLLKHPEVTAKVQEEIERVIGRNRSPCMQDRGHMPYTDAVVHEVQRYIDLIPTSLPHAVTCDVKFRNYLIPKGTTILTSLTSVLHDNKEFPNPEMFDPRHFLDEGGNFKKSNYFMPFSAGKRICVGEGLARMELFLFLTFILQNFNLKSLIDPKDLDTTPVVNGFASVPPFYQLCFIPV
Sequence of Alpha-galactosidase A (Homo sapiens) (P06280 whole entry, looked up): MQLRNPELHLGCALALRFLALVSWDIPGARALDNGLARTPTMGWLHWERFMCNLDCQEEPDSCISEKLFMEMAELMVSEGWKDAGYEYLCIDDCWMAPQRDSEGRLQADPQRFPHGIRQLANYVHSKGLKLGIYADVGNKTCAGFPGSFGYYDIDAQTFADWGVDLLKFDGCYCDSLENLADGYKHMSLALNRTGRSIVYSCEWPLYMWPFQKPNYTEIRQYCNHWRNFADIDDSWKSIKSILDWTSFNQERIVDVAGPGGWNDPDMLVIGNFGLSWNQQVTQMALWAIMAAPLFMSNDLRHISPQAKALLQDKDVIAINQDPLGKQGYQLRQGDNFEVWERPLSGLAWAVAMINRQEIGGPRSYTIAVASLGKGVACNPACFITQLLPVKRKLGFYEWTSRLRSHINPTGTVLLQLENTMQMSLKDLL
Sequence of Cytochrome P450 3A4 (Homo sapiens) (P08684 whole entry, looked up): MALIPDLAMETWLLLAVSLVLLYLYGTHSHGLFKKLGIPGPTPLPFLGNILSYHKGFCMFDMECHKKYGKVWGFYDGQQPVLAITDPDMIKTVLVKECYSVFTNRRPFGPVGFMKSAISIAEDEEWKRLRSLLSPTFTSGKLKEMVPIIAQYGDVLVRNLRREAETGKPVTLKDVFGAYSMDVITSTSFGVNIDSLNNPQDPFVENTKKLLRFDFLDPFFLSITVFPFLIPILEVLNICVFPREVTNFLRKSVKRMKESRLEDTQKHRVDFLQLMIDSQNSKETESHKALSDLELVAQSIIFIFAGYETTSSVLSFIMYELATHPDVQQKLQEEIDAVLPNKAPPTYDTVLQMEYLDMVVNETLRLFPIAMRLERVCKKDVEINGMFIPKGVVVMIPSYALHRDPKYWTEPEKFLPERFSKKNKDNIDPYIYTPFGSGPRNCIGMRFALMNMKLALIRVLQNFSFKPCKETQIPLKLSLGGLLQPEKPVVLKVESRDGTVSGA

For `NC[C@](O)(CS(=O)(=O)O)c1ccc(Cl)cc1`, the activity change, negative = inhibition was 6.15% (inactive) in experiment [1], -5.4% (inactive) in experiment [3] and -5.03% (inactive) in experiment [14]. Besides, the Potency result was “inactive and 31.6 µM (active)” in experiment [2]; > 46 µM (inactive) in [4]; > 46 µM (inactive) in experiment [5]. Moreover, the Potency entry in [6], in experiment [8], in experiment [9], in [10], in experiment [11] and in [15] was “inactive” each time. For the same compound, the Potency entry in experiment [16] and in experiment [17] was “inactive” each time. For the same compound, the compound was classed as inactive in experiment [7], in [12] and in [13]. Besides, the max response is 11.5% in [14] (setting [20]) and 9.5% in experiment [14] (setting [21]).

For `CC(C)(C)NC[C@H](O)COc1cccc2[nH]c(=O)[nH]c12`, the activity change, negative = inhibition in experiment [1] is -7.21% (inactive); in experiment [14], -4.86% (inactive). Also, the Potency entry in experiment [2], in experiment [6], in [10], in experiment [11], in [15] and in [16] was “inactive” in each case. Further, in experiment [17], the Potency entry was “inactive”. For the same compound, the Potency in experiment [4] and in experiment [5] was > 46 µM (inactive) in each case. The compound was called inactive in [7], in [12] and in experiment [13]. Further, the max response was -1.97% in experiment [14] (setting [20]) and -5.55% in [14] (setting [21]).

In the case of `CCC(=O)N[C@@H]1Cc2ccccc2[C@@H](c2ccccc2)C1`, the Potency in experiment [2] is 15.8 µM (active); in [4] it was > 46 µM (inactive); in [5] it was > 46 µM (inactive); in [9], 7.94 µM (active). Moreover, in experiment [14], the activity change, negative = inhibition was 10.8% (inactive). Also, the max response worked out at 13.4% in experiment [14] (setting [20]) and 28.8% in experiment [14] (setting [21]). The Potency result in [15], in experiment [16] and in [17] was “inactive” in each case.

As for `C[C@@](N)(C(=O)O)c1ccc(P(=O)(O)O)cc1`, the Potency in experiment [2] was 39.8 µM (active); in experiment [4], > 46 µM (inactive); in [5] it was > 46 µM (inactive). Further, the Potency result in experiment [18], in experiment [19], in experiment [15], in experiment [16] and in experiment [17] was “inactive” in each case. Moreover, the activity change, negative = inhibition in [14] is -5.17% (inactive). The results for the max response in experiment [14] (setting [20]) and in experiment [14] (setting [21]) were 0.435% and -4.21%, respectively.
